Results filed as inconclusive are left out. Active and inactive are the calls of the source. The calls were made as follows, unless noted: active = hit-call score of the fitted dose curve at least 0.9, where 1 is the maximum; inactive = score below 0.9.
Columns and labels:
[1] = biological target: Oxysterols receptor LXR-alpha (Homo sapiens) (UniProt Q13133); assay: ATG_LXRa_TRANS: Attagene TRANS-FACTORIAL HepG2 Assay for human Liver X Receptor alpha (LXRa) (AID 2282980; active = hit-call score of the fitted dose curve at least 0.9, where 1 is the maximum); conditions: HepG2 Attagene TRANS reporter, LXRa transactivation
Outline: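 Read-out: reporter transcript levels by RT-PCR plus capillary electrophoresis, fluorescence intensity. Transiently transfected HepG2, exogenous NR-GAL4 chimera, GAL4-UAS reporters; 24 h compound exposure. Activity = increase over DMSO negative control.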

[2] = ATG_M_06_TRANS: Attagene TRANS-FACTORIAL HepG2 Assay for M06 Transcription Factor (Internal Marker) (AID 2282983; active = hit-call score of the fitted dose curve at least 0.9, where 1 is the maximum); conditions: HepG2 Attagene TRANS M06 internal marker reporter
Outline: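 Read-out: fluorescent reporter cDNA fragments resolved by capillary electrophoresis after RT-PCR and HpaI cut. Source cells were HepG2 carrying transfected multi-reporter GAL4 constructs, dosed 24 h. Increase over DMSO control analysed.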

[3] = biological target: Nuclear receptor subfamily 4 group A member 2 (Homo sapiens) (UniProt P43354); assay: ATG_NURR1_TRANS: Attagene TRANS-FACTORIAL HepG2 Assay for human Nuclear Receptor Related Protein 1 (NURR1) (AID 2282985; active = hit-call score of the fitted dose curve at least 0.9, where 1 is the maximum); conditions: HepG2 Attagene TRANS reporter, mRNA readout
Outline: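 Read-out: reporter mRNA induction by RT-PCR plus capillary electrophoresis with fluorescence detection, after 24 h dosing of transfected HepG2 cells. Exogenous NR-Gal4 chimera activity drives GAL4-UAS reporter; activity fitted upward versus DMSO.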

[4] = biological target: Transcriptional activator Myb (Homo sapiens) (UniProt P10242); assay: ATG_Myb_CIS: Attagene CIS-FACTORIAL HepG2 Assay for human Myeloblastosis (Myb) Proto-Oncogene Transcription Factor (AID 2282986); conditions: HepG2 Attagene CIS-FACTORIAL Myb reporter transcription; actives raise or lower the signal
Outline: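 Fluorescence signals from capillary electrophoresis of RT-PCR-amplified reporter cDNA give the read-out. Cells: HepG2 transfected with multiple cis-regulated reporter units. Exposure lasts 24 hours; DMSO defines baseline for gain or loss of signal.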

[5] = biological target: Nuclear respiratory factor 1 (Homo sapiens) (UniProt Q16656); assay: ATG_NRF1_CIS: Attagene CIS-FACTORIAL HepG2 Assay for human Nuclear Respiratory Factor 1 (NRF1) Orphan Gene (AID 2282987); conditions: HepG2 NRF1 cis-element reporter, Attagene multiplex; actives raise or lower the signal
Outline: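 Transcriptional reporter readout, one component of a 52-endpoint multiplexed HepG2 panel. Exposure 24 h; mRNA detected via RT-PCR and fluorescent capillary electrophoresis; fitting in both directions against DMSO.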

[6] = ATG_NFI_CIS: Attagene CIS-FACTORIAL HepG2 Assay for human Nuclear Factor I (NFI) (AID 2282989); conditions: HepG2 cis-regulatory reporter, NFI response element transcription; actives raise or lower the signal
Outline: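 Reporter transcription driven by endogenous transcription factors in HepG2 cells; 24 h treatment. Quantitation by labelled RT-PCR fragments on capillary electrophoresis, gain- or loss-of-signal relative to DMSO.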

[7] = biological target: Myc proto-oncogene protein (Homo sapiens) (UniProt P01106); assay: ATG_Myc_CIS: Attagene CIS-FACTORIAL HepG2 Assay for human Myelocytomatosis (Myc) Proto-Oncogene Transcription Factor (AID 2282990); conditions: HepG2, Attagene cis-reporter transcription factor activity; actives raise or lower the signal
Outline: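 Read-out: fluorescent reporter mRNA fragments resolved by capillary electrophoresis after RT-PCR. Human HepG2 liver cells carried transfected cis-element reporter units and were dosed for 24 h. Gain or loss of signal fitted relative to DMSO baseline.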

[8] = ATG_NF_kB_CIS: Attagene CIS-FACTORIAL HepG2 Assay for human Nuclear Factor Kappa B (NF-kB) (AID 2282991); conditions: HepG2 Attagene cis-factorial NF-kB reporter mRNA; actives raise or lower the signal
Outline: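 HepG2, transient multi-reporter transfection, cis promoter elements (endogenous TFs). 24 h exposure. Total RNA → RT → PCR → 6-FAM label → HpaI → CE. Gain/loss vs DMSO.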

[9] = ATG_NRF2_ARE_CIS: Attagene CIS-FACTORIAL HepG2 Assay for human Nuclear Factor Erythroid 2 Related Factor 2 (NFR2) response to Antioxidant Response Elements (ARE) (AID 2282992); conditions: HepG2 Attagene ARE/NRF2 reporter, transcription factor activity; actives raise or lower the signal;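 as to AC50: reporter mRNA level measured by RT-PCR and capillary electrophoresis fluorescence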
Outline: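 Using transiently transfected HepG2 cells exposed for 24 h, reporter mRNA levels were determined by RT-PCR with fluorescent primer extension and capillary electrophoresis, analysed for gain or loss of signal against DMSO.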

[10] = ATG_Oct_MLP_CIS: Attagene CIS-FACTORIAL HepG2 Assay for human Octamer-Binding Transcription Factor (Oct) (AID 2282993); conditions: HepG2 Attagene cis-factorial Oct reporter, mRNA; actives raise or lower the signal
Outline: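 Transfected HepG2 cells, 24 h treatment. Reporter mRNA quantified by RT-PCR–capillary electrophoresis; bidirectional fitting against DMSO.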

[11] = biological target: Cellular tumor antigen p53 (Homo sapiens) (UniProt P04637); assay: ATG_p53_CIS: Attagene CIS-FACTORIAL HepG2 Assay for human p53 Transcription Factor (AID 2282994); conditions: HepG2 p53 cis-element reporter, Attagene mRNA; actives raise or lower the signal
Outline: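 In HepG2 cells, reporter transcription units under cis-regulatory promoters were transiently introduced. Following 24 h treatment, RNA was processed to labelled, digested cDNA fragments read by capillary electrophoresis; fitting was bidirectional versus DMSO.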

[12] = biological target: Hepatocyte nuclear factor 4-alpha (Homo sapiens) (UniProt P41235); assay: ATG_HNF4a_TRANS: Attagene TRANS-FACTORIAL HepG2 Assay for human Hepatocyte Nuclear Factor 4 alpha (HNF4a) (AID 2282982; active = hit-call score of the fitted dose curve at least 0.9, where 1 is the maximum); conditions: HepG2 HNF4a transactivation reporter, mRNA readout
Outline: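 Transient MRTU transfection of HepG2, 24 h dosing. Readout: reporter mRNA via RT-PCR + capillary electrophoresis, fluorescence; activity fit upward relative to DMSO control.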

[13] = ATG_M_32_TRANS: Attagene TRANS-FACTORIAL HepG2 Assay for M32 Transcription Factor (Internal Marker) (AID 2282984; active = hit-call score of the fitted dose curve at least 0.9, where 1 is the maximum;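 also: transcript level of a background control reporter unit measured by RT-PCR and capillary electrophoresis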); conditions: HepG2 Attagene TRANS M32 internal marker reporter
Outline: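 Read-out: fluorescent reporter cDNA fragments resolved by capillary electrophoresis after RT-PCR of total RNA. Transfected HepG2 cells were exposed to chemical for 24 h. Activity scored in the positive direction relative to DMSO.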

[14] = biological target: Oxysterols receptor LXR-beta (Homo sapiens) (UniProt P55055); assay: ATG_LXRb_TRANS: Attagene TRANS-FACTORIAL HepG2 Assay for human Liver X Receptor beta (LXRb) (AID 2282981; active = hit-call score of the fitted dose curve at least 0.9, where 1 is the maximum); conditions: HepG2 Attagene TRANS GAL4-LXRb reporter, mRNA
Outline: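 Readout: fluorescent reporter mRNA fragments resolved by capillary electrophoresis after RT-PCR. System: transiently transfected human HepG2, exogenous LXRb-Gal4 chimera driving GAL4-UAS reporter, 24 h dosing. Activity fitted upward against DMSO baseline.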

[15] = BSK_3C_TissueFactor: BioMAP Diversity Plus: 3C Assay for Tissue Factor Biomarker Activity (AID 2282997); conditions: BioMAP 3C HUVEC, tissue factor biomarker readout; actives raise or lower the signal
Outline: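 HUVEC, 3C system, 24 h post-dose; Tissue Factor by ELISA; bidirectional fit vs DMSO baseline.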

[16] = BSK_3C_uPAR: BioMAP Diversity Plus: 3C Assay for Urokinase-type plasminogen activator receptor (uPAR) Biomarker Activity (AID 2282998); conditions: BioMAP 3C HUVEC, uPAR biomarker ELISA; actives raise or lower the signal
Outline: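 Readout: ELISA for surface uPAR. System: human umbilical vein endothelial primary cells, 24 h after chemical exposure. Analysis: bidirectional fit, DMSO baseline.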

[17] = BSK_3C_VCAM1: BioMAP Diversity Plus: 3C Assay for Vascular cell adhesion molecule 1 (VCAM1) Biomarker Activity (AID 2282999); conditions: BioMAP 3C HUVEC, VCAM1 ELISA, cytokine-stimulated; actives raise or lower the signal
Outline: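 HUVEC primary cells, 24 h compound exposure; VCAM-1 by ELISA; gain/loss of signal fitted bidirectionally vs DMSO baseline.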

[18] = BSK_4H_Eotaxin3: BioMAP Diversity Plus: 4H Assay for Eotaxin 3 Biomarker Activity (AID 2283000); conditions: primary human endothelial cells (HUVEC); actives raise or lower the signal;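 also: CCL26 protein level quantified by ELISA in parallel with SRB cytotoxicity check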
Outline: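 Readout is Eotaxin-3 (CCL26) level by ELISA in primary human umbilical vein endothelial cells harvested 24 h after chemical exposure; activity fitted in both directions against DMSO control.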

Measured: AC50

Sequence of Nuclear respiratory factor 1 (Homo sapiens) (Q16656 whole entry, looked up): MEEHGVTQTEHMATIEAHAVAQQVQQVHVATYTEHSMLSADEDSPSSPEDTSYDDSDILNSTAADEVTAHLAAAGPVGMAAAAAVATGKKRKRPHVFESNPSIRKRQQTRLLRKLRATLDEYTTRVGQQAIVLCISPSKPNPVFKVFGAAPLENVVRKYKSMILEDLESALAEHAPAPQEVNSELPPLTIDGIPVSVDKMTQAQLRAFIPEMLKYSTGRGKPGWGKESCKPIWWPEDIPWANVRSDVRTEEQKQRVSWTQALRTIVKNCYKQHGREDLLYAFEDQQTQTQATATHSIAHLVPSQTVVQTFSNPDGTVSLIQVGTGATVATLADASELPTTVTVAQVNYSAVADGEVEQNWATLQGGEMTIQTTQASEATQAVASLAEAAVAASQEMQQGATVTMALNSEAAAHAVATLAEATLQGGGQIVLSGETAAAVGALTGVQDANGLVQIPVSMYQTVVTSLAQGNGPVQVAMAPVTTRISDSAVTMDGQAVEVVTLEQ
Sequence of Nuclear receptor subfamily 4 group A member 2 (Homo sapiens) (P43354 whole entry, looked up, the tested form may be a part): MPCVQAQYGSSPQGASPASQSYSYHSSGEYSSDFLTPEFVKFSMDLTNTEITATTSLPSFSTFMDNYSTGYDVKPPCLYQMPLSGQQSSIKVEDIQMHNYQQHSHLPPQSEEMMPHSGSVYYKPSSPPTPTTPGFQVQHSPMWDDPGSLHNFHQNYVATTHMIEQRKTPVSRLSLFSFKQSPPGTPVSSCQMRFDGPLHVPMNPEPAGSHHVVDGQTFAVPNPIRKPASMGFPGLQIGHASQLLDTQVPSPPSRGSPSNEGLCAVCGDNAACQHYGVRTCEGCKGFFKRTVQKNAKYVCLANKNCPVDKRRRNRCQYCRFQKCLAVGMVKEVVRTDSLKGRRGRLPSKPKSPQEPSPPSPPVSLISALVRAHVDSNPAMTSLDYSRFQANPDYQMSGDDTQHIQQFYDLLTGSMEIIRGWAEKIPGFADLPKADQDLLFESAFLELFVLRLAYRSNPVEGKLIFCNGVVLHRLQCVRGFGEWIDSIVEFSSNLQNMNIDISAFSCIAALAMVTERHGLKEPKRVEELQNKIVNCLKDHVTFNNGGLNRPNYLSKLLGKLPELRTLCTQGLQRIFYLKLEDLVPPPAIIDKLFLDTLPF
Sequence of Cellular tumor antigen p53 (Homo sapiens) (P04637 whole entry, looked up, the tested form may be a part): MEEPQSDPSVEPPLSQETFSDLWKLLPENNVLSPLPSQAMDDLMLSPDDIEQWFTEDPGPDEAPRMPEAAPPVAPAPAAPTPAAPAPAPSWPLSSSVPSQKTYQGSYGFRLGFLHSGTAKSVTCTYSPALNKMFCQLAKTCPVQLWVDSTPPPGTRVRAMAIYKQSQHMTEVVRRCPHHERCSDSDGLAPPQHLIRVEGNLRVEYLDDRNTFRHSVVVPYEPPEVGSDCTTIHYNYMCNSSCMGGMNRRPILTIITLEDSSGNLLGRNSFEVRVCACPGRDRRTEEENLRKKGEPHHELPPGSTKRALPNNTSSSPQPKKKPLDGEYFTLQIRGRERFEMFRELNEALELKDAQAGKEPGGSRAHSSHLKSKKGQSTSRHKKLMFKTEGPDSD
Sequence of Myc proto-oncogene protein (Homo sapiens) (P01106 whole entry, looked up, the tested form may be a part): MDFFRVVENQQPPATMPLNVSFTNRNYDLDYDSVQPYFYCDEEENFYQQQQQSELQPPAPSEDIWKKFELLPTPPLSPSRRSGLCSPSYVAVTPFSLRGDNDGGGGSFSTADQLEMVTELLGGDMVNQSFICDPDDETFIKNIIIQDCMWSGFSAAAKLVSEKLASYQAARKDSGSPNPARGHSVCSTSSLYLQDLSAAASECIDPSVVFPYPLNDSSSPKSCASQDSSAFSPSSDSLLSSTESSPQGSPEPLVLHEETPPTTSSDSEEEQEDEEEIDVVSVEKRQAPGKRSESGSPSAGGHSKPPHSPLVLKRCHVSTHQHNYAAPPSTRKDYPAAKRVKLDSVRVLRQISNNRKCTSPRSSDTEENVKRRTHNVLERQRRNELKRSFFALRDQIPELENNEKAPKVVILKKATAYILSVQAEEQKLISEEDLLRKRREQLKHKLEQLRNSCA
Sequence of Oxysterols receptor LXR-alpha (Homo sapiens) (Q13133 whole entry, looked up, the tested form may be a part): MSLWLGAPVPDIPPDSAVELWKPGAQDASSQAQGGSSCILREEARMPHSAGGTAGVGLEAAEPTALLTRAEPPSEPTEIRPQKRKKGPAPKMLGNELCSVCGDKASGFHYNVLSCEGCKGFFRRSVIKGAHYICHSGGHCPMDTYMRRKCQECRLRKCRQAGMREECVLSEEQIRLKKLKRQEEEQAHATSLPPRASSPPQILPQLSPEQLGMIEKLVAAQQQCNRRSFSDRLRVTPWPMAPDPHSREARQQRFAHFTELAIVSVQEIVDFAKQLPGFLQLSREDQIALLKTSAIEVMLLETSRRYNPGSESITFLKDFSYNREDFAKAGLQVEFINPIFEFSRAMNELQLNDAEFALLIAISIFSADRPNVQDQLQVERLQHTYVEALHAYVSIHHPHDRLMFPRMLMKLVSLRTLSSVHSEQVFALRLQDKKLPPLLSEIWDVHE
Sequence of Transcriptional activator Myb (Homo sapiens) (P10242 whole entry, looked up): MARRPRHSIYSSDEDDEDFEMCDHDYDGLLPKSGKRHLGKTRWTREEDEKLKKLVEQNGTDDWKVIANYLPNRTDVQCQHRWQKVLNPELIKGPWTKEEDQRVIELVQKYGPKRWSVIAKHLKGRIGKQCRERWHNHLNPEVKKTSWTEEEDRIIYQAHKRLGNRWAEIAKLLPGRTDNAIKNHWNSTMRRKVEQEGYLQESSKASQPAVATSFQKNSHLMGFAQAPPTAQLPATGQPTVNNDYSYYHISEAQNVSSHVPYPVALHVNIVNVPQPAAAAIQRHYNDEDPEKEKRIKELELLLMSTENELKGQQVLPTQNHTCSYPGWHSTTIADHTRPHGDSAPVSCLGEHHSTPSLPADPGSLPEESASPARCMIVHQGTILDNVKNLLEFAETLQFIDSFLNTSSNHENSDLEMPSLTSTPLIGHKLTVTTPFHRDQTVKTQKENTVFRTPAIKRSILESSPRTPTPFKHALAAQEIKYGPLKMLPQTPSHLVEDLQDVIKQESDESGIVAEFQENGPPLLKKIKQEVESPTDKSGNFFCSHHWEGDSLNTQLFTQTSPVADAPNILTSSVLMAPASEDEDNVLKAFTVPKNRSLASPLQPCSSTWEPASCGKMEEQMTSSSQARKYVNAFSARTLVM
Sequence of Oxysterols receptor LXR-beta (Homo sapiens) (P55055 whole entry, looked up, the tested form may be a part): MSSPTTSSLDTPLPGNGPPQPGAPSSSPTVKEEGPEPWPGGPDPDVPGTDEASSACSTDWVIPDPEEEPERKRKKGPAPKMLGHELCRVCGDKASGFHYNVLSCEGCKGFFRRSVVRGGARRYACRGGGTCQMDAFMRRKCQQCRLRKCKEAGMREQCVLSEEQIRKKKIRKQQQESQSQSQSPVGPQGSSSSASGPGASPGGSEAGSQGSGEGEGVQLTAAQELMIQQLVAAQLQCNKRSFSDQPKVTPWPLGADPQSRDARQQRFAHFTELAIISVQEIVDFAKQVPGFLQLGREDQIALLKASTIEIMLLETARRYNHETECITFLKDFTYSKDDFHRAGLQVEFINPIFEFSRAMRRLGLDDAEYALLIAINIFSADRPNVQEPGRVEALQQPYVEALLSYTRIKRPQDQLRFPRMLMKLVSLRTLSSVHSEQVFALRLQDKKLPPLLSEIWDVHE
Sequence of Hepatocyte nuclear factor 4-alpha (Homo sapiens) (P41235 whole entry, looked up): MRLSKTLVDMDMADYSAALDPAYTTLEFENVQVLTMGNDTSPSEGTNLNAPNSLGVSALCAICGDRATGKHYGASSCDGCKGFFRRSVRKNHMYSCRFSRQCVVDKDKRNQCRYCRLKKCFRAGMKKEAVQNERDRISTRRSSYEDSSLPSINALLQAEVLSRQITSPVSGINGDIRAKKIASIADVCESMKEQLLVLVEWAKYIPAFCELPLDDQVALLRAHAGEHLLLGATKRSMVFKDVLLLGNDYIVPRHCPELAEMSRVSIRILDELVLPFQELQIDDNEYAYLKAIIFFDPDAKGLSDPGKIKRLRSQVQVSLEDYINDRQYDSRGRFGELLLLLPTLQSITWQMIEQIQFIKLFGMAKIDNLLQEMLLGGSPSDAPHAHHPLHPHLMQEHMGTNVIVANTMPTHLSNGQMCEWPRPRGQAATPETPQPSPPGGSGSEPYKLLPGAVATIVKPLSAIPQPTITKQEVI

COc1cccc(OC)c1O
not listed: [12] | [13] | [14] | [15] | [16] | [17] | [18]
inactive: all other assays above

CCN(CCN)c1cccc(C)c1
not listed: [8] | [10] | [14] | [15] | [16] | [17] | [18]
inactive: all other assays above

CCCC(=O)C(CC)Sc1ccoc1C (stereo not drawn)
active: [9] 27.7 µM
not listed: [1] | [8] | [12] | [15] | [16] | [17] | [18]
inactive: all other assays above

CN(c1nccc(=O)[nH]1)C1CCN(c2nc3ccccc3n2Cc2ccc(F)cc2)CC1
active: [16] 1.84 µM
not listed: [8] | [11] | [12] | [14]
inactive: all other assays above

O=C(Nc1ccc2c(O)c(N=Nc3ccc(N=Nc4ccc(S(=O)(=O)O)cc4)cc3)c(S(=O)(=O)O)cc2c1)c1ccccc1
not listed: [8] | [10] | [12] | [14]
inactive: all other assays above

CCCCCCOCCOCCO
inactive: [14] | [12] | [2] | [13] | [4] | [5] | [6] | [7] | [9] | [10]

CC(Oc1cc(Cl)ccc1Cl)C(=O)O (stereo not drawn)
inactive: [1] | [3] | [4] | [5] | [6] | [7] | [8] | [9] | [10] | [11]

C[C@@H]1CCN(C(=O)[C@H](CCCN=C(N)N)NS(=O)(=O)c2cccc3c2NC[C@H](C)C3)[C@@H](C(=O)O)C1
not listed: [1] | [12] | [13]
inactive: all other assays above

Cc1[nH]c(=O)c(C#N)cc1-c1ccncc1
inactive: [14] | [2] | [4] | [5] | [6] | [7] | [8] | [9] | [10] | [11]

CCOc1ccc(N=Nc2ccc(C=Cc3ccc(N=Nc4ccc(OCC)cc4)cc3S(=O)(=O)O)c(S(=O)(=O)O)c2)cc1
not listed: [3] | [8] | [14] | [15] | [16] | [17] | [18]
inactive: all other assays above

CCCC(O)C(O)CO (stereo not drawn)
inactive: [14] | [12] | [4] | [5] | [6] | [7] | [8] | [9] | [10] | [11]

OCCc1ccccc1
not listed: [13] | [14] | [15] | [16] | [17] | [18]
inactive: all other assays above

CCc1ccc(O)c(OC)c1
not listed: [12] | [13] | [14] | [15] | [16] | [17] | [18]
inactive: all other assays above

CC(C)NCC(O)COc1ccc(CC(N)=O)cc1 (stereo not drawn)
active: [9] 61.5 µM
inactive: [14] | [12] | [2] | [13] | [4] | [6] | [7] | [11]

CCOc1ccc(NC(=O)CC(C)=O)cc1
inactive: [14] | [12] | [2] | [13] | [4] | [5] | [6] | [7] | [9] | [10]

CC(=O)c1ccccn1
not listed: [1] | [12] | [13] | [15] | [16] | [17] | [18]
inactive: all other assays above

CCCC(C)=O
inactive: [1] | [12] | [2] | [3] | [5] | [6] | [7] | [8] | [9] | [11]

CCOc1ccccc1O
not listed: [1] | [15] | [16] | [17] | [18]
inactive: all other assays above

Reference: PubChem BioAssay (EPA / NIEHS)
